# According to PubChem BioAssay AID651800 (The Scripps Research Institute Molecular Screening Center, 2012):
# About 1,300 (0.36%) of roughly 360,000 compounds were called active. Many of the other results were omitted from the sample, so actives are more common in it than they were. A number with no mark means an inactive call. Rule as the data show it: active = inhibition above about 19%; inactive = the rest.
# Test system: T-cell receptor (TCR)
# Experiment: small molecules blocking TCR binding to CD3 – biochemical, fluorescence, TAMRA-labeled TCR probe, primary screen (AID 651800);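 also: recombinant mutant TCR 2C K166C tagged with TAMRA read by polarization; 0% = receptor in buffer alone and 100% = receptor with positive control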
# Settings: at 9.4 µM, active compounds read high
row,SMILES,inhibition
1,Nc1ccn([C@@H]2O[C@H](C(=O)N[C@H]3CCCCNC3=O)[C@@H](O)[C@H]2O)c(=O)n1,1.09%
2,Cc1ccc(CNC(=O)Cc2cn(C)c3ccccc23)cc1,6.02%
3,OC(CCl)CCl,2.99%
4,COc1ccccc1CCn1cnc(-c2ccccc2)c1C(C)C,0.67%
5,CCCCOCC1CN(CCCC)S(=O)(=O)c2c(Oc3ccc(F)cc3)cccc2O1 (stereo not drawn),0.77%
6,Cc1cc(C)c(NC(=O)CN2C(=O)NC(Cc3ccccc3)C2=O)c(C)c1 (stereo not drawn),-1.72%
7,CC(=O)Nc1ccc(NC(=O)[C@@H](NC(=O)c2cccc(C)c2)C(C)C)cc1,2.27%
8,O=c1c2ccccc2c(-c2ccccc2)nn1-c1ccccn1,26.3% (active)
9,COC(=O)Nc1nc2ccc(C(=O)C3CC3)cc2[nH]1,2.68%
10,CN(C(=O)COC(=O)c1cc(-c2ccco2)nc2ccccc12)C1CCS(=O)(=O)C1 (stereo not drawn),30.6% (active)
11,CCOC(=O)c1ccc(NC(=O)CNC(=O)c2ccco2)cc1,-5.65%
12,COc1ccccc1-c1ccc([C@@H]2C[C@H]3[C@H](CON3C)CN2S(=O)(=O)c2cc(Cl)cc(Cl)c2)cc1,-0.88%
13,COC(=O)c1cc2c(c3c4cc(F)ccc4n(S(=O)(=O)c4ccccc4)c13)C(=O)N(Cc1ccccc1OC)C2,2.91%
14,O=C(NCc1ccccc1)[C@H]1CCCN1C(=O)[C@H]1CCCN1C(=O)N1CCOCC1,4.79%
15,CCOc1[nH]n(-c2ccc(Cl)cc2)c(=O)c1C=Nc1ccc(O)cc1,28% (active)
16,CN(C)[C@@H]1C(=O)C(C(N)=O)=C(O)[C@@]2(O)C(=O)C3=C(O)c4c(O)ccc(Cl)c4[C@@H](O)[C@H]3C[C@@H]12,21.1% (active)
17,COc1ccc(-c2ccc3c(n2)CCCN3S(=O)(=O)c2ccc(C)cc2)cc1,-3.11%
18,NCCN1CCN2C(=O)CN(C(=O)c3ccccc3)CC12 (stereo not drawn),-1.77%
19,Cc1cccc(C(=O)Nc2ccc3c(c2)C(=O)N(CC(C)C)C3=O)c1,-1.41%
20,Cc1cc2c(nc1C)CCCN2C,-1.06%
21,CC(=O)NCc1ccc(S(=O)(=O)NC2CCN(Cc3ccccc3)CC2)cc1,0.98%
22,COC(=O)c1c(-c2ccc(OC)cc2)c2c(c3c4ccccc4n(S(=O)(=O)c4ccc(C)cc4)c13)C(=O)N(C)C2,0.77%
23,O=C1CCCCC1C(=O)c1ccccc1 (stereo not drawn),-0.19%
24,Cc1ccc(-c2nn(-c3ccccc3)cc2C(=O)Nc2cccc(S(=O)(=O)N3CCOCC3)c2)cc1,2.85%
25,Cc1ccc(N)cc1CN1CCN(c2ncc(Cc3ccccc3)cn2)CC1,3.41%
26,COC(=O)c1ccc(CN2C(=O)[C@]3(OCCC=C[C@H]3C)c3c(Br)cccc32)cc1,-2.86%
27,Cc1ccccc1C(=O)N[C@H](C(=O)N1CCC[C@H]1C(=O)NCc1ccccc1)C(C)C,2.94%
28,C[C@H](O)[C@@H]1C(=O)N2CCc3c([nH]c4c(-c5ccc6c(c5)OCO6)cccc34)[C@@H]2C[C@@H]1N(C)C(=O)c1ccco1,-0.59%
